In the supplement of paper PMC10849652:
The full data set covers some 7,900 targets. This sample favours those with a hit. About 0.6% of all pairs of compound and target were hits. Values without a mark were called inactive.

Legend:
Assay in all cases: log2 fold change, soluble protein after heating vs DMSO (PISA); higher = thermal stabilisation; K562 cells, 10 uM, 30 min; active = over 0.2 and 3.5 SD of the protein, either way, in both replicates (recomputed)
[1] = compound: CC1=C(C=C(C=C1)NC(=O)C2=CC(=CC=C2)C(C)(C)C#N)NC3=CC4=C(C=C3)N=CN(C4=O)C
Summary of the method: (§1)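 Aliquots of K562 cells (2×10^6 cells/mL) treated with 10 μM compound for 30 min were heated for 3 min over 48°C-58°C. After pooling and extraction in PBS with 0.5% NP-40 at 4°C, soluble protein from a 21,000xg, 90 min spin was quantified by TMTpro 16plex LC-MS/MS with channel sums equalised. Thermal stability is expressed against control samples, from duplicates, as a log2 fold change.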

[2] = compound: CC1=C(C=C(C=C1)NC(=O)C2=CC(=CC=C2)N(C)C)NC(=O)C3=CC=C(C=C3)O
Summary of the method: as §1

[3] = compound: CC1=CC=C(C=C1)SC2=C3C=C(SC3=CN=C2)C(=O)N
Summary of the method: as §1

[4] = compound: CC1=NC(=CC=C1)C2=C(N=C(N2)C(C)(C)C)C3=CC4=NC=CN=C4C=C3
Summary of the method: as §1

Nexturastat A = compound: CCCCN(Cc1ccc(C(=O)NO)cc1)C(=O)Nc1ccccc1 [Nexturastat A]
Summary of the method: as §1

vemurafenib = compound: CCCS(=O)(=O)Nc1ccc(F)c(C(=O)c2c[nH]c3ncc(-c4ccc(Cl)cc4)cc23)c1F [vemurafenib]
Summary of the method: as §1

[5] = compound: CCCS(=O)(=O)Nc1ccc(F)c(C(=O)c2c[nH]c3ncc(Cl)cc23)c1F
Summary of the method: as §1

[6] = compound: CCCc1cc(C)[nH]c(=O)c1CNC(=O)c1cc(-c2ccnc(N3CCN(C)CC3)c2)cc2c1cnn2C(C)C
Summary of the method: as §1

givinostat = compound: CCN(CC)Cc1ccc2cc(COC(=O)Nc3ccc(C(=O)NO)cc3)ccc2c1 [givinostat]
Summary of the method: as §1

barasertib = compound: CCN(CCCOc1ccc2c(Nc3cc(CC(=O)Nc4cccc(F)c4)[nH]n3)ncnc2c1)CCOP(=O)(O)O [barasertib]
Summary of the method: as §1

[7] = compound: CC[C@@H]1C(=O)N(C)c2cnc(Nc3ccc(C(=O)NC4CCN(C)CC4)cc3OC)nc2N1C1CCCC1
Summary of the method: as §1

volasertib = compound: CC[C@@H]1C(=O)N(C)c2cnc(Nc3ccc(C(=O)N[C@H]4CC[C@H](N5CCN(CC6CC6)CC5)CC4)cc3OC)nc2N1C(C)C [volasertib]
Summary of the method: as §1

[8] = compound: CC[C@H](C)N1C=C(C2=C(C=C(C=C21)C3=CN=C(C=C3)N4CCNCC4)C(=O)NCC5=C(C=C(NC5=O)C)C)C
Summary of the method: as §1

epoxomicin = compound: CC[C@H](C)[C@@H](C(=O)N[C@@H]([C@@H](C)O)C(=O)N[C@@H](CC(C)C)C(=O)[C@]1(CO1)C)NC(=O)[C@H]([C@@H](C)CC)N(C)C(=O)C [epoxomicin]
Summary of the method: as §1

[9] = compound: CCn1c(C(=O)N(C2CC2)C2CC2)cc2c3c(ncn3C)c(Nc3cc(C)n(C)n3)nc21
Summary of the method: as §1

[10] = compound: CCn1cc(-c2ccnc3[nH]c(-c4cccc(CN(C)C)c4)cc23)c(-c2ccc(NC(=O)N(C)C)cc2)n1
Summary of the method: as §1

[11] = compound: CN(C)CC(=O)Nc1ccc2[nH]c(=O)c3ccccc3c2c1
Summary of the method: as §1

rosiglitazone = compound: CN(CCOC1=CC=C(C=C1)C[C@H]2C(=O)NC(=O)S2)C3=CC=CC=N3 (racemic) [rosiglitazone]
Summary of the method: as §1

[12] = compound: CN1C2=C(C3=C1C(=O)N(N=C3)CC4=CC(=CC=C4)N)SC(=C2)S(=O)C
Summary of the method: as §1

[13] = compound: CN1CCC(CNc2ccc3ncc(-c4cccc(OC(F)(F)F)c4)n3n2)CC1
Summary of the method: as §1

UniProt P12235, sequence (P12235 whole entry, looked up): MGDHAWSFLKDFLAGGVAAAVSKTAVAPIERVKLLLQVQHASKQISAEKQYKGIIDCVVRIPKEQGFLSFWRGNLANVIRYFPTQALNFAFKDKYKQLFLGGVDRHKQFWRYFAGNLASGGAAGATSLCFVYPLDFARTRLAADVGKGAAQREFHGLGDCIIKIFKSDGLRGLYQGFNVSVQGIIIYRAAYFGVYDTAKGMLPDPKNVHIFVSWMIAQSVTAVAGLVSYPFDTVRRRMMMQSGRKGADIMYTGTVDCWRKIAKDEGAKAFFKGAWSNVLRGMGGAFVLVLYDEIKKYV
UniProt P31641, sequence (P31641 whole entry, looked up): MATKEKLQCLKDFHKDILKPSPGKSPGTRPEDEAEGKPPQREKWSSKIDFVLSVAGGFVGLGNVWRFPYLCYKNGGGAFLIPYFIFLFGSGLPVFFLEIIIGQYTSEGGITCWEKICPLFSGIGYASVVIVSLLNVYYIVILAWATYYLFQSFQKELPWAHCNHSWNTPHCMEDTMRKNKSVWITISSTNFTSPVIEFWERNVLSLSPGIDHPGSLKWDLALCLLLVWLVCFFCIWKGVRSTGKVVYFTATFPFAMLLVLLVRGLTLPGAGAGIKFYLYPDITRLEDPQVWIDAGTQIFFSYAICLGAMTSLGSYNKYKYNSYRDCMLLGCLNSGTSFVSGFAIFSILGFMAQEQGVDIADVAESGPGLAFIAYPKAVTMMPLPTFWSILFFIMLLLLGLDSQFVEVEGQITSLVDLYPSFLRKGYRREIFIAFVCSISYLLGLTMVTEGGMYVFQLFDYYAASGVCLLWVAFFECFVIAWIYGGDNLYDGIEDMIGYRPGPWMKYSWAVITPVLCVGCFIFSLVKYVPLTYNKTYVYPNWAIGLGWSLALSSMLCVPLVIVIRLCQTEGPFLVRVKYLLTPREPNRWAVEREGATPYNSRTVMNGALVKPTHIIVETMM
UniProt Q9P2R7, sequence (Q9P2R7 whole entry, looked up): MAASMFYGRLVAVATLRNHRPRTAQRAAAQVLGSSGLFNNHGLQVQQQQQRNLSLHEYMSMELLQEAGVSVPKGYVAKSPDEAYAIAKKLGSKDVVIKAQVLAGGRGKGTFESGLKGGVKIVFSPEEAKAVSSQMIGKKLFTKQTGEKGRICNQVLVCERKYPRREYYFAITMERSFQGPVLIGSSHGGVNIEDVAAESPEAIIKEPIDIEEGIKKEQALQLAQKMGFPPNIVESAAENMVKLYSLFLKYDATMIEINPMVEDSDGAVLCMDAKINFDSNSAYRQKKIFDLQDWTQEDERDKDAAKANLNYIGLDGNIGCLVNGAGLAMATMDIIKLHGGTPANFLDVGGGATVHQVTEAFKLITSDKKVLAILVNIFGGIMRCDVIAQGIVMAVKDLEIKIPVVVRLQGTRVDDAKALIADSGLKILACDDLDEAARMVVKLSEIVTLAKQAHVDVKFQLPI
UniProt P42226, sequence (P42226 whole entry, looked up): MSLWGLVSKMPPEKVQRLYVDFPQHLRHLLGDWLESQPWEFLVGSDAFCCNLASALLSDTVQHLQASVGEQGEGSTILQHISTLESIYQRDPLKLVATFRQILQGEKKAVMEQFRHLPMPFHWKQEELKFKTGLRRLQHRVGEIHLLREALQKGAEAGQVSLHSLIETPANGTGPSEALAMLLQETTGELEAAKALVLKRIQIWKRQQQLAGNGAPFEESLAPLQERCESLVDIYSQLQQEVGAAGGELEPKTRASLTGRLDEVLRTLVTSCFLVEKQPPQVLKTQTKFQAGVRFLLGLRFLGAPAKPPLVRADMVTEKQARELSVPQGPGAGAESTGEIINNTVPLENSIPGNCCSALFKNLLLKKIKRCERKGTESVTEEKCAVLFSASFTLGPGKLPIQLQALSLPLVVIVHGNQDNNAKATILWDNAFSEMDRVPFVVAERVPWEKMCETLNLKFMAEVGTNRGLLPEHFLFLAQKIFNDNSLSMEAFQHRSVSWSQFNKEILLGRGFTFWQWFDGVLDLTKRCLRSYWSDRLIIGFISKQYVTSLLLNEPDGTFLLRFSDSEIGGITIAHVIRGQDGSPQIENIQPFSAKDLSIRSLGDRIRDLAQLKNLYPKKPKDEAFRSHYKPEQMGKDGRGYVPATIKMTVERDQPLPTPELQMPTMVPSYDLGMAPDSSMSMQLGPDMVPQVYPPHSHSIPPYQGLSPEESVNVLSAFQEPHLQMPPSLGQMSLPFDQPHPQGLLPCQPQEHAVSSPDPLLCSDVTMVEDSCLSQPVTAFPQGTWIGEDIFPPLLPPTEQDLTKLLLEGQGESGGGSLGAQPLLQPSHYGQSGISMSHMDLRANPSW
UniProt Q9NZD8, sequence (Q9NZD8 whole entry, looked up): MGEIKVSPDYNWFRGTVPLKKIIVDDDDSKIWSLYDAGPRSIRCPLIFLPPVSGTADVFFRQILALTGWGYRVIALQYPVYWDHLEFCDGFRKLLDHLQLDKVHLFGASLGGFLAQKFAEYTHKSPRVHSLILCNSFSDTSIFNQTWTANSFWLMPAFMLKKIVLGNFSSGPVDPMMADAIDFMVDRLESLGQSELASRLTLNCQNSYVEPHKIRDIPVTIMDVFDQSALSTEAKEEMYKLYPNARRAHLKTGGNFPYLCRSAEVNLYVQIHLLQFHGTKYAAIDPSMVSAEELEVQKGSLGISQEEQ
UniProt P62318, sequence (P62318 whole entry, looked up): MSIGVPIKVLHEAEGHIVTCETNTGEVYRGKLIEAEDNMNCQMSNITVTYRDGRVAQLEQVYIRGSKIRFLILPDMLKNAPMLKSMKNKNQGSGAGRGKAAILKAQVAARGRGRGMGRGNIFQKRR
UniProt Q9UH99, sequence (Q9UH99 whole entry, looked up): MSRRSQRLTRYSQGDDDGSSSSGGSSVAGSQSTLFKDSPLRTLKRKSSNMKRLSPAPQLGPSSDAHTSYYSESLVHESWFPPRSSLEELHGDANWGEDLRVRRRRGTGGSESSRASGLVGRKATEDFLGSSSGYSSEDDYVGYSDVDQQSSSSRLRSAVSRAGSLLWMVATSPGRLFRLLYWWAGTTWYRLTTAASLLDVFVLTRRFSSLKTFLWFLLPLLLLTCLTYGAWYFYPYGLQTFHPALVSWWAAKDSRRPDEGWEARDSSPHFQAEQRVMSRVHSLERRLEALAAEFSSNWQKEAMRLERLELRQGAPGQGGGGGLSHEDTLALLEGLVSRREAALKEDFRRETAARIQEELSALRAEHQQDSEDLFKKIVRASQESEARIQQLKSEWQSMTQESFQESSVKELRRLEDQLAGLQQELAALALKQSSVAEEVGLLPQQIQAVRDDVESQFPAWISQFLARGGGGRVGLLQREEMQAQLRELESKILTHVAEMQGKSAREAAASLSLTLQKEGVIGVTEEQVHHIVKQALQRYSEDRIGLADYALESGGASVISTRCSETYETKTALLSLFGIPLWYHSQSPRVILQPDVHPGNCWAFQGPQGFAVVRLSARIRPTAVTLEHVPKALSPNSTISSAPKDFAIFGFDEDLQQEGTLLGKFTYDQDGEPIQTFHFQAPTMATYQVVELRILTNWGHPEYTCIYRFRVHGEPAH
UniProt Q13586, sequence (Q13586 whole entry, looked up): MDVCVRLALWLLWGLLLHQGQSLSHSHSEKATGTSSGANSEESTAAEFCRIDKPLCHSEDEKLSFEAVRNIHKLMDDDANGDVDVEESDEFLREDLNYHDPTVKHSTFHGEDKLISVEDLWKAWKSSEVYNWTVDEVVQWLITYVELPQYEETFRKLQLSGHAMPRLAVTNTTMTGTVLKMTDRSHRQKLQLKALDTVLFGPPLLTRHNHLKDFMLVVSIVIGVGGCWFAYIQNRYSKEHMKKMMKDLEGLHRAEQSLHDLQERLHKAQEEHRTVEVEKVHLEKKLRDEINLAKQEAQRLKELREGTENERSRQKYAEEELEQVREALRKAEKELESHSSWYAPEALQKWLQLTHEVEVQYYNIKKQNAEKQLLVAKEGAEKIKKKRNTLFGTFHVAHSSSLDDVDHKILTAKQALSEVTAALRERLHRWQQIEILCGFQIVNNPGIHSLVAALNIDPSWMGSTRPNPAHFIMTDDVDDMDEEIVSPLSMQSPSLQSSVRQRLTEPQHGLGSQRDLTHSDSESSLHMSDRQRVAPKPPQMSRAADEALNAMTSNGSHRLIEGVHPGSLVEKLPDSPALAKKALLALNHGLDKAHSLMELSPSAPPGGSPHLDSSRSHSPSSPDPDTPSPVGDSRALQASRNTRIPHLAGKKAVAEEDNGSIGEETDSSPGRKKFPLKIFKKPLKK
UniProt Q9UKI8, sequence (Q9UKI8 whole entry, looked up): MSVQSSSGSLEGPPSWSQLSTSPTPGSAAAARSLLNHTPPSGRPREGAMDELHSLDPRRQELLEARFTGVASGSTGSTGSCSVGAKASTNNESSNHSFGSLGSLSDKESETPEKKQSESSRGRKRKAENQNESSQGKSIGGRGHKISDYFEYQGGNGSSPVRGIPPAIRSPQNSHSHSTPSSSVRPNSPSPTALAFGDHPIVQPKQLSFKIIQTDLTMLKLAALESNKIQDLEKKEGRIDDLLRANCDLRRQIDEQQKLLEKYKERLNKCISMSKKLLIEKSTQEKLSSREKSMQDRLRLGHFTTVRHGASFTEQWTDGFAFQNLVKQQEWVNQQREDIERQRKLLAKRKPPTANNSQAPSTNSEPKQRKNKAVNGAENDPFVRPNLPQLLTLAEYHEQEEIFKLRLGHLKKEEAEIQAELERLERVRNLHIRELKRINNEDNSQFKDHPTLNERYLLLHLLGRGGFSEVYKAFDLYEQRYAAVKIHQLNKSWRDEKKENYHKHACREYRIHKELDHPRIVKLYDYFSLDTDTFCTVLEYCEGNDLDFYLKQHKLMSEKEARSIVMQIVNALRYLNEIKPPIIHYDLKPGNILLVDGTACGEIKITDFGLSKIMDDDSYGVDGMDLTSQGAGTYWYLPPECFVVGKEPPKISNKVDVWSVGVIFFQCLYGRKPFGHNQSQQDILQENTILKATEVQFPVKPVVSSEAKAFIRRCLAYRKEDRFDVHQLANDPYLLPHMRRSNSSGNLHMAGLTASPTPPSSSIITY

Row | Target | log2 fold change [1] | log2 fold change [2] | log2 fold change [3] | log2 fold change [4] | log2 fold change (Nexturastat A) | log2 fold change (vemurafenib) | log2 fold change [5] | log2 fold change [6] | log2 fold change (givinostat) | log2 fold change (barasertib) | log2 fold change [7] | log2 fold change (volasertib) | log2 fold change [8] | log2 fold change (epoxomicin) | log2 fold change [9] | log2 fold change [10] | log2 fold change [11] | log2 fold change (rosiglitazone) | log2 fold change [12] | log2 fold change [13]
1 | SNRPD3 (UniProt P62318) | -0.03 | 0.031 | -0.048 | -0.079 | -0.023 | -0.015 | -0.102 | -0.126 | 0 | -0.039 | 0.194 | 0.134 | -0.058 | -0.037 | 0.005 | 0.058 | -0.07 | -0.047 | 0.001 | 0.198
2 | SPG21 (UniProt Q9NZD8) | -0.108 | -0.157 | -0.003 | 0.057 | 0.016 | 0.044 | -0.044 | 0.057 | -0.014 | 0.026 | -0.082 | -0.615 (active) | 0.065 | 0.315 (active) | -0.013 | 0.037 | 0.018 | 0.123 | -0.098 | -0.21
3 | STARD9 (UniProt Q9P2P6) | -0.29 | 0.01 | -0.07 | -0.048 | 0.144 | -0.161 | 0.029 | -0.035 | -0.046 | -0.017 | -0.024 | 0.238 | -0.029 | 0.022 | 0.064 | 0.008 | 0.075 | 0.015 | 0.507 (active) | -0.098
4 | STK26 (UniProt Q9P289) | -0.083 | -0.037 | 0.068 | 0.015 | 0.044 | -0.04 | -0.03 | 0.014 | 0.086 | 0.08 | -0.017 | -0.062 | 0.018 | 0.084 | -0.003 | -0.117 | -0.033 | 0.068 | 0.014 | -0.191
5 | SLC25A4 (UniProt P12235) | 0.041 | 0.029 | 0.073 | 0.017 | -0.228 (active) | -0.028 | -0.02 | -0.032 | -0.049 | -0.009 | -0.012 | 0.06 | -0.024 | 0.009 | 0.034 | 0.037 | -0.053 | -0.001 | -0.038 | -0.001
6 | SNRNP40 (UniProt Q96DI7) | 0.01 | 0.001 | -0.06 | -0.023 | 0 | -0.027 | -0.046 | -0.037 | -0.035 | -0.04 | 0.067 | 0.059 | 0.026 | -0.05 | -0.018 | -0.033 | -0.012 | -0.001 | -0.029 | 0.261 (active)
7 | TBCD (UniProt Q9BTW9) | 0.016 | 0.003 | 0.025 | 0.052 | -0.051 | 0.005 | 0.02 | -0.007 | 0.012 | 0.019 | -0.061 | -0.315 (active) | 0.074 | -0.012 | 0.028 | -0.002 | 0.033 | 0.016 | -0.044 | -0.094
8 | SUN2 (UniProt Q9UH99) | 0.023 | 0.001 | -0.017 | -0.025 | 0.005 | -0.026 | 0.015 | 0.013 | 0.005 | -0.012 | 0.016 | -0.064 | 0.01 | 0.045 | 0.006 | -0.032 | -0.012 | 0.033 | 0.015 | 0.057
9 | SLC6A6 (UniProt P31641) | 0.017 | 0.014 | 0.011 | 0.028 | -0.062 | 0.066 | -0.01 | -0.176 | 0.014 | -0.018 | -0.011 | 0.01 | 0 | 0.135 | 0.024 | -0.053 | -0.012 | -0.011 | -0.02 | 0.084
10 | STAT6 (UniProt P42226) | -0.092 | -0.111 | 0.053 | 0.015 | 0.044 | 0.058 | 0.082 | -0.012 | 0.078 | 0.001 | -0.196 | -0.594 (active) | -0.02 | -0.074 | -0.033 | 0.1 | 0.093 | 0.038 | 0.018 | -0.11
11 | TLK1 (UniProt Q9UKI8) | 0.062 | -0.009 | 0.018 | 0.011 | 0.012 | 0.008 | 0.019 | -0.053 | 0.078 | 0.079 | 0.017 | -0.088 | 0.02 | -0.018 | 0.01 | -0.054 | 0.033 | 0.026 | -0.086 | -0.037
12 | STIM1 (UniProt Q13586) | 0.014 | 0.003 | 0.028 | 0.045 | -0.066 | -0.006 | 0.034 | -0.015 | 0.009 | 0.008 | -0.116 | -0.206 | 0.025 | 0.028 | 0.004 | 0.023 | 0.007 | 0.037 | -0.047 | -0.195
13 | SRSF7 (UniProt Q16629) | 0 | 0.025 | -0.115 | -0.112 | 0.193 | -0.043 | -0.088 | 0.114 | 0.059 | -0.105 | 0.18 | 0.215 | -0.039 | -0.171 | 0.03 | 0.181 | -0.085 | -0.172 | 0.218 | 0.175
14 | SREK1 isoform 2 (UniProt Q8WXA9) | -0.335 | -0.083 | 0 | 0.045 | 0.108 | 0.019 | 0.096 | -0.069 | 0.062 | -0.057 | -0.122 | -0.22 | 0.037 | -0.021 | 0.021 | -0.098 | -0.029 | 0.015 | 0.026 | -0.035
15 | THRAP3 (UniProt Q9Y2W1) | -0.008 | 0.004 | -0.056 | -0.035 | 0.109 | 0.063 | -0.01 | 0.197 | 0.093 | -0.099 | 0.03 | 0.098 | -0.137 | -0.093 | -0.013 | 0.101 | -0.026 | -0.007 | 0.025 | -0.058
16 | SUCLA2 (UniProt Q9P2R7) | -0.038 | -0.018 | 0.003 | 0.06 | -0.083 | 0.047 | 0.008 | -0.02 | -0.003 | 0.064 | 0.013 | -0.105 | 0.052 | 0.016 | 0.01 | -0.049 | 0.018 | 0.065 | -0.071 | -0.05
